BAZ2B block: qHTS Assay for Inhibitors of BAZ2B; AlphaScreen BAZ2B-H3K14Ac peptide displacement; 360,000 compounds, 4.4% hits; Potency, µM (top dose mostly 114 µM), for inactives: at the highest dose activity change, negative = inhibition, actives largely listed as inhibitors; Bromodomain adjacent to zinc finger domain protein 2B (Homo sapiens), Q9UIF8; also: % is scaled to controls: 0 for no effect and ±100 for the full control effect; nearly all actives have a fitted effect of over 60% in size
Target sequence (Q9UIF8 whole entry, looked up, the tested form may be a part): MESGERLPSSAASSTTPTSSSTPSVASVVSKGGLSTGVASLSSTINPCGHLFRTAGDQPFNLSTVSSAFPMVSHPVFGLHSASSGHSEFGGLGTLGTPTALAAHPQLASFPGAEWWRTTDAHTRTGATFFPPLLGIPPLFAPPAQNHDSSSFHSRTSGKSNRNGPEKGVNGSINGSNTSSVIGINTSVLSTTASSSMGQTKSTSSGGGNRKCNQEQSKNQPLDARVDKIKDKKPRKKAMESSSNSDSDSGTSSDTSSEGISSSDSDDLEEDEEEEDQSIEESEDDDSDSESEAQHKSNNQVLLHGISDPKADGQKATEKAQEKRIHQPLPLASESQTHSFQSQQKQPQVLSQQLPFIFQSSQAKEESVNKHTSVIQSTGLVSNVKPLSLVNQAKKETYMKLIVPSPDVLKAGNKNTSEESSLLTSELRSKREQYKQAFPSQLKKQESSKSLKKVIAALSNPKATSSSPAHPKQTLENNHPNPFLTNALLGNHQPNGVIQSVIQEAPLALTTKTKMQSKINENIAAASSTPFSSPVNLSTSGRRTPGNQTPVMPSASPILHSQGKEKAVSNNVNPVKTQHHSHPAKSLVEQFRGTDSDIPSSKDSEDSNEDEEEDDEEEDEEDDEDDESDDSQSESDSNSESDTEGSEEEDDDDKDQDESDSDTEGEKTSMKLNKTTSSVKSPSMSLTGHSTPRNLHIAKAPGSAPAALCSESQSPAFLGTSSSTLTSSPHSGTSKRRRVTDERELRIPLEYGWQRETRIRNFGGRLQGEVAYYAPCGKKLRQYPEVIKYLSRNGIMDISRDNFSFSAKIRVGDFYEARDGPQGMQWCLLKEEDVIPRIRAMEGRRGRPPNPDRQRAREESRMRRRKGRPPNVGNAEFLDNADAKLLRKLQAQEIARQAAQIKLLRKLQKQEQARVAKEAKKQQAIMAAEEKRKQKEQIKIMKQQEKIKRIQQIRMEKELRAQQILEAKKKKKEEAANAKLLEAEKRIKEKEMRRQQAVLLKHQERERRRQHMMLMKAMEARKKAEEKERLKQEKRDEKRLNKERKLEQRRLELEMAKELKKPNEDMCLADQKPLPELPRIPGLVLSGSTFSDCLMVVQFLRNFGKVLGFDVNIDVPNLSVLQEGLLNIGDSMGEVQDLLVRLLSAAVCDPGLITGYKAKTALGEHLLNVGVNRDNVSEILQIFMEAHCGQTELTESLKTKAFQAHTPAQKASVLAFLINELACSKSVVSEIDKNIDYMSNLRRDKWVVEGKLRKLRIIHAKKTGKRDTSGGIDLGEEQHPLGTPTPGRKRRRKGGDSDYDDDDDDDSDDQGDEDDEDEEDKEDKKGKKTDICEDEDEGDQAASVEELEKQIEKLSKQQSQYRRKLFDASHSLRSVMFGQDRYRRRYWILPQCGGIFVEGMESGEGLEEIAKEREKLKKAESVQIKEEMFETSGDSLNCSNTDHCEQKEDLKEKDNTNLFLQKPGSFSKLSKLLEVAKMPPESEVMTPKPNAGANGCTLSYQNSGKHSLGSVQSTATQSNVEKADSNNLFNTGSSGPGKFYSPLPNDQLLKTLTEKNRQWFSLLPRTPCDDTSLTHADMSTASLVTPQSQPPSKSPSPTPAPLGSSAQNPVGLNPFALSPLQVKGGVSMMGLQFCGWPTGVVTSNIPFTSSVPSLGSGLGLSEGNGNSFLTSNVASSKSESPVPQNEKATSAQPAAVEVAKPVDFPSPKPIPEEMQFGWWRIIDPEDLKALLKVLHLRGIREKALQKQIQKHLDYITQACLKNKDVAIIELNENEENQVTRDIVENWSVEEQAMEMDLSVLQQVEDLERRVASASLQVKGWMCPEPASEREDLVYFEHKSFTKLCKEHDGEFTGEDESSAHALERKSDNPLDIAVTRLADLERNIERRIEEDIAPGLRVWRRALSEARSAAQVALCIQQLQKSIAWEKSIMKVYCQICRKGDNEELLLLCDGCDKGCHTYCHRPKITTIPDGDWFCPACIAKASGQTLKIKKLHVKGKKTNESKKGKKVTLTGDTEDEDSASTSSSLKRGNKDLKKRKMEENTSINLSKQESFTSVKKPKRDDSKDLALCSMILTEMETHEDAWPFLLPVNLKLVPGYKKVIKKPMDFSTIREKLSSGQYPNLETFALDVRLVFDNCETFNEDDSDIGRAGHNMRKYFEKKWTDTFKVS
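BAZ2B 50 nM plus b-H3(5-23)K14Ac 50 nM, PBS pH 7.4/0.01% Tween-20, 30 min RT; compound added (max 110 uM), 30 min RT; streptavidin donor/Ni-chelate acceptor beads 10 ug/mL final, 20 min dark; AlphaScreen read.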
HP1b chromo inh: HTS for Inhibitors of HP1-beta Chromodomain Interactions with Methylated Histone Tails | 390,000 compounds, 0.56% hits | AlphaScreen HP1-beta / biotin-H3K9me3 peptide binding | Potency, µM (titrated, usually from 114 µM), for inactives: at the top dose activity change, negative = inhibition, actives largely listed as inhibitors; also: nearly all actives have a fitted effect of over 70% in size
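AlphaScreen: HP1-beta (50 nM) preformed 30 min with biotin-H3(1-18)K9me3 peptide (50 nM) in PBS pH 7.4, 0.01% Tween-20. Compound added for 30 min at RT, then streptavidin donor/nickel chelate acceptor beads (10 ug/mL) for 30 min.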
L3MBTL1 inh: qHTS Assay for the Inhibitors of L3MBTL1. Lethal(3)malignant brain tumor-like protein 1 (Homo sapiens), Q9Y468. AlphaScreen L3MBTL1–H3K9me1 peptide binding. Potency, µM (top dose mostly 57.1 µM), without a hit: at the highest dose activity, negative = inhibition, hits mostly inhibitors. 230,000 compounds, 0.66% hits; also: % is scaled to controls: 0 for no effect and ±100 for the full control effect; nearly all actives have a fitted effect of over 60% in size
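L3MBTL1 (50 nM) pre-complexed 30 min with biotinylated H3(1-15)K9me1 peptide (75 nM), then compounds added for 30 min at room temperature; AlphaScreen streptavidin donor/nickel chelate acceptor beads (10 ug/mL final) read after 30 min dark incubation.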
Sfp PPTase inh: qHTS Assay for Inhibitors of Bacillus subtilis Sfp phosphopantetheinyl transferase (PPTase). 4'-phosphopantetheinyl transferase ffp (Bacillus subtilis), Q9F4F7. Biochemical Sfp PPTase activity, qHTS. Potency, µM, for inactives: largest response in the series, negative = inhibition, actives largely listed as inhibitors. 310,000 compounds, 3.5% hits. AID 1490, 2009;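 also: the enzyme is Sfp with the accession as filed and its product quenches rhodamine fluorescence; 0% = enzyme reaction without inhibitor and -100% = no enzyme wells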
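Reaction rates are the 30-min fluorescence difference (ex 525, em 598 nm) in wells containing 15 nM Sfp, 5 uM rhodamine-CoA and 12.5 uM BHQ-2-YbbR at pH 7.6 with 10 mM MgCl2.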
JMJD2A Tudor inh: qHTS Assay for Inhibitors of JMJD2A-Tudor Domain | AlphaScreen JMJD2A-Tudor / H3K4me3 peptide binding | Potency, µM (doses to about 114 µM), for inactives: at the top dose activity change, negative = inhibition, actives largely listed as inhibitors | 390,000 compounds, 4.4% hits; also: % is scaled to controls: 0 for no effect and ±100 for the full control effect; nearly all actives have a fitted effect of over 50% in size
G9a inh: qHTS Assay for Inhibitors of Histone Lysine Methyltransferase G9a; Histone-lysine N-methyltransferase EHMT2 (Homo sapiens), Q96KQ7; Potency, µM (series often up to 102 µM), for inactives: at the top dose activity, negative = inhibition, most hits filed as inhibitors; AID 504332, 2011; 350,000 compounds, 8.8% hits; G9a H3K9 monomethylation, AlphaScreen, 2 h; also: % is scaled to controls: 0 for no effect and ±100 for the full control effect; nearly all actives have a fitted effect of over 75% in size
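AlphaScreen detection with an anti-monomethyl H3K9 antibody quantified product after a 2 h room-temperature reaction containing 500 nM biotinylated H3K9 peptide, 20 µM SAM and 20 nM enzyme, which had been preincubated 15 min with compound.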
The depositor's hits bear a star; ? = inconclusive; nt = no result given; [ ] = dose if it differs, or a comment. Rows were chosen to be rich in hits. Some 12% of all compounds tested hit in one or more screens of this group. Calls follow the shape of the dose curve; as a rule, active = well fitted curve in the direction sought with a large enough effect; inconclusive = small, poorly fitted or top-dose-only effect, or another doubt; inactive = no such curve, though single readings can be large; an effect the other way counts as inactive or inconclusive. Potency is read from the fitted curve at half-maximal effect.

SMILES	BAZ2B block	HP1b chromo inh	L3MBTL1 inh	Sfp PPTase inh	JMJD2A Tudor inh	G9a inh
NC(=O)c1ccccc1NC(=O)c1ccc2ccccc2c1	3%	21%	9%	17%	-4%	-10%
COc1ccc(-c2nc3cnc(N4CCOCC4)nc3n(C3CC3)c2=O)cc1	nt	nt	nt	23%	nt	4%[0.501 µM]
S=C(NNc1ccnc2cc(Cl)ccc12)Nc1ccccc1Cl	?	?	-15%	?	56µM*	11µM*
CCOC(=O)CC1=C(C(=O)OCC)C(c2ccc(C)o2)C(C#N)=C(N)O1 (stereo not given)	-31%	32%	-5%	-9%	-32%[11.4 µM]	25µM*
Cc1ccc(/C=C/C(=O)NCc2cccs2)o1	?	?	-8%	10µM*	?	13µM*
CCC(C)NCCOCCOc1ccc(Cl)cc1Br (stereo not given)	-22%	-19%	-10%	50µM*	2.5µM*	2.2µM*
CCCCn1c(N)c(N(CCOC)C(=O)c2cc3c(s2)CCC3)c(=O)[nH]c1=O	3%	9%	12%	nt	-19%	18µM*
COc1cc(C(=O)N2CCN(Cc3ccc4c(c3)OCO4)CC2)cc(OC)c1OC	79µM*	?	-8%	-25%	0.89µM*	20µM*
Cc1oc2ccc(O)c(CN3CCN(Cc4ccccc4)CC3)c2c1C(=O)Nc1cccc(Cl)c1C	-9%	15%	nt	nt	-16%	-16%[59 µM]
CCc1ccc(-n2nc3cc(C)c(NC(=O)c4cc(OC)cc(OC)c4)cc3n2)cc1	?	6%	nt	nt	-31%	5.6µM*
O=C(N/N=C/c1ccc2nccnc2c1)c1ccccc1O	-10%	nt	-3%	7%	nt	16%
COC(=O)c1cc2ccccc2c(-c2c(O)ccc3ccccc23)c1O	?	-14%	-16%	-5%	?	?
CCc1ccc(C(=O)c2cn(CC(=O)Nc3cc(OC)ccc3OC)c3ccc(Cl)cc3c2=O)cc1	-3%	37%	nt	nt	-5%	11%[59 µM]
COc1ccccc1-c1nnc2n1N=C(c1c(OC)cccc1OC)CS2	nt	nt	nt	-4%	-23%	nt
CCCN(CCC)C(=O)Cn1c(=O)n(-c2ccc(Cl)c(Cl)c2)c(=O)c2c(C)c(C(=O)N(C)C)sc21	0%	15%	nt	nt	-18%	7%[59 µM]
Cn1c(N2CCOCC2)nc(-c2ccccc2)c1-c1ccccc1	?	-12%	nt	1%	-31%	50µM*
CCCCC[C@H](O)/C=C/C=C\C/C=C\CCCCC(=O)O	nt	nt	nt	18%	nt	nt
CCCc1sc(N/N=C/c2ccccn2)nc1-c1ccc(Br)cc1	-33%	6%	-14%	1%	50µM*	-5%[59 µM]
Cc1cc(=O)oc2cc(OCC(=O)Nc3nnc(CC(C)C)s3)ccc12	0%	44%	4%	1%	-19%	-2%[12.7 µM]
O=C(Cn1nc(C(F)(F)F)c2c1CCCC2)Nc1ccc(Br)cc1	0%	25%	nt	nt	1%	-6%[59 µM]
O=S(=O)(Nc1cccc2cccnc12)c1ccc(Br)s1	nt	nt	nt	10%	?	nt
COCCNC(=O)CCn1c(=O)c2cc(OC)c(OC)cc2n(CC(=O)Nc2ccc(F)c(Cl)c2)c1=O	-14%	32%	nt	nt	-16%	-1%[59 µM]

Compound activity as filed in PubChem BioAssay.
